Laboratory results reported in ChEMBL document CHEMBL3988442, “University of Dundee, Small-Polar-MMV Screening Library” (2021).
For some assays here: Results with a measured potency or affinity are listed apart.

Legend:
Design in all cases: scale not given: direction of the effect not stated beside the values
[1] = target: Protein translocase subunit SecA (Escherichia coli (strain K12)) (UniProt P10408); assay: Assay to Identify E. coli SecA ATPase Inhibitors; assay type: functional; conditions: 30 µM
[2] = target: T1, Ubiquitin-activating enzyme e1, putative (Leishmania donovani (strain BPK282A1)) (UniProt E9BSI1); assay: Leishmania donovani Ubiquitin Activating Enzyme (LdE1); assay type: functional; conditions: 30 µM
T1 sequence (whole entry): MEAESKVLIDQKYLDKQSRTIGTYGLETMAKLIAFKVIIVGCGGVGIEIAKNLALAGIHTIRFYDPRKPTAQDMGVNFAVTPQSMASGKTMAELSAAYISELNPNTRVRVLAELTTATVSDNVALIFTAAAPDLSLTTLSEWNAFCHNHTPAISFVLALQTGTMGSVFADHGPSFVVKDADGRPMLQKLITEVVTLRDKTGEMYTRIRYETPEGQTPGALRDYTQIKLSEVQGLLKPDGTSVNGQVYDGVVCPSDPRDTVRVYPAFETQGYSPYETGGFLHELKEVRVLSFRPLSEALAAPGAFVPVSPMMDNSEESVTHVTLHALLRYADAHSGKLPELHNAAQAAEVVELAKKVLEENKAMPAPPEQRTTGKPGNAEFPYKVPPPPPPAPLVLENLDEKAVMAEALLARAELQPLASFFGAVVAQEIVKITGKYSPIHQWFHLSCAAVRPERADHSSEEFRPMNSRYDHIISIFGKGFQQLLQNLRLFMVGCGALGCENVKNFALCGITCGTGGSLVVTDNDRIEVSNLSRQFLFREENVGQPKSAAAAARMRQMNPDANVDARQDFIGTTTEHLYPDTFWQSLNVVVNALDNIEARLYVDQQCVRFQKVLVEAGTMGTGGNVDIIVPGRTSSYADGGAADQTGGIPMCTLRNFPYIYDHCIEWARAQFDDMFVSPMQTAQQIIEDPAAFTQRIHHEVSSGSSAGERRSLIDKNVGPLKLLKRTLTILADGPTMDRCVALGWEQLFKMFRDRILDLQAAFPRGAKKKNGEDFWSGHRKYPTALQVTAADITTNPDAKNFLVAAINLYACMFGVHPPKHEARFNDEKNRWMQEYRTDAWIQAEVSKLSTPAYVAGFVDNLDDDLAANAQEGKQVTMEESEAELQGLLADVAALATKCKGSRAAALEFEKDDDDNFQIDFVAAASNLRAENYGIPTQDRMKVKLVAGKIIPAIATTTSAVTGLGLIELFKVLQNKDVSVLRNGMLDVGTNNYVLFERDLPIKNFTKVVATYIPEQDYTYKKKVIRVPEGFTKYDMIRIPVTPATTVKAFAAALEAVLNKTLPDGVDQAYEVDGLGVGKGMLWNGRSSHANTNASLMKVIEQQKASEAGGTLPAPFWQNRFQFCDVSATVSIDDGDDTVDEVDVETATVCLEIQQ

[3] = target: AMP-activated protein kinase, AMPK (Homo sapiens) (UniProt P54646+O43741+P54619+Q9UGJ0+Q9Y478+Q13131+Q9UGI9); assay: AMP-dependent Kinase enzyme assay. An in vitro enzyme assay that detects ADP turnover that is directly proportional to AMPK activity. This uses naive AMPK that is activated during the assay with MK-8722; assay type: functional; conditions: 30 µM
[4] = target: Sialic acid-binding Ig-like lectin 9 (Homo sapiens) (UniProt Q9Y336); assay: Hs-Siglec9 ALPHAscreen SOP 20170721; conditions: 10 µM
[5] = tested on: Trypanosoma cruzi; assay: Trypanosoma cruzi phosphomannomutase and mannose-1-phosphate guanylyltransferase assay; assay type: functional; conditions: 10 µM
[6] = target: T2, Arginase-2, mitochondrial (Homo sapiens) (UniProt P78540); assay: in vitro enzyme assay to detect the production of urea directly proportional to the activity of Arginase II; assay type: functional; conditions: 33.3 µM; also: in the data most compounds retested in dose-response had high values
T2 sequence (whole entry): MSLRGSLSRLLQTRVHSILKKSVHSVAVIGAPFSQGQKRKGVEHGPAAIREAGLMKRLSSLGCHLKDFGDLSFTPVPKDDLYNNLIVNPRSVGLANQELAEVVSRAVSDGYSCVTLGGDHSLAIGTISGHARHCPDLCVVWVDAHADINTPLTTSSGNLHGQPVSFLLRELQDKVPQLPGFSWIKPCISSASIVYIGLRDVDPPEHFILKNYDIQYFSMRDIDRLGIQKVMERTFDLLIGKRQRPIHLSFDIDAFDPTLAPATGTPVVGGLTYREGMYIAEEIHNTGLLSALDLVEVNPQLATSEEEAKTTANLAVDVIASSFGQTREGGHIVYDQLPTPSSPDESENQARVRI

[7] = target: T3, Proteasome subunit beta (Trypanosoma cruzi) (UniProt O96673); assay: Trypanosoma cruzi proteasome chymotrypsin-like activity (TcProtChymo) assay.; also: in the data most compounds retested in dose-response had high values; assay type: functional; conditions: 9.37 µM
T3 sequence (whole entry): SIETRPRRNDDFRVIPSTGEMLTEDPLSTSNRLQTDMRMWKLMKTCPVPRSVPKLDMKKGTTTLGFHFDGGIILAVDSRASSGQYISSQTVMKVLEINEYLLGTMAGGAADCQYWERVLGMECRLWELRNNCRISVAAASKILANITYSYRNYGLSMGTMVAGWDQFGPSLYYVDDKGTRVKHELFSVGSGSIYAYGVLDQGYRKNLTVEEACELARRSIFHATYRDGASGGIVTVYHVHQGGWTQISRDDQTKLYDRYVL

[8] = species: Homo sapiens; assay: To identify inhibition of the IFN signalling (Jak-Stat) pathway via expression of an eGFP reporter gene under the control of an IFN-stimulated response element (ISRE) containing MxA promoter.; assay type: functional; conditions: 30 µM
[9] = target: T4, Tyrosyl-tRNA synthetase, putative (Trypanosoma cruzi (strain CL Brener)) (UniProt Q4DSP6); assay: Trypanosoma cruzi tyrosyl tRNA synthetase (TcYRS) _High Tyrosine SOP; assay type: functional; conditions: 30 µM; also: in the data most compounds retested in dose-response had high values
T4 sequence (whole entry): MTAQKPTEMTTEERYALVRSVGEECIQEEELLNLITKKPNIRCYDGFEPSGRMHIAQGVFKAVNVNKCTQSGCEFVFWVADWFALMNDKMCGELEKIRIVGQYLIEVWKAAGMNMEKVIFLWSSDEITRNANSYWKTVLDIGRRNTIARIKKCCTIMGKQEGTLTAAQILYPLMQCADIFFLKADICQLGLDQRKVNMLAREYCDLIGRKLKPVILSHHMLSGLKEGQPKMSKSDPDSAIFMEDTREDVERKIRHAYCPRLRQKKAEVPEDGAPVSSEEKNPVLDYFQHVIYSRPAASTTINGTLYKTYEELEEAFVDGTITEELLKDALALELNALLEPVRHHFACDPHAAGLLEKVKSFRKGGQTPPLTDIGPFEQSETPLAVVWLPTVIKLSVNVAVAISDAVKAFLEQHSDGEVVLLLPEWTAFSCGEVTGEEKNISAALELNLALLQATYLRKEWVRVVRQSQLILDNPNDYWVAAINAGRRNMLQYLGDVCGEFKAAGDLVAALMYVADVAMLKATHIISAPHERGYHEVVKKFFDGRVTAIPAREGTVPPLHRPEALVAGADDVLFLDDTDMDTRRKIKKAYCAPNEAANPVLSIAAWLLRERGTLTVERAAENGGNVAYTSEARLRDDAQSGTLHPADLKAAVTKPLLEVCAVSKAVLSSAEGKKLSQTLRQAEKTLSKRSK

[10] = target: T4, Tyrosyl-tRNA synthetase, putative (Trypanosoma cruzi (strain CL Brener)); assay: Trypanosoma cruzi tyrosyl tRNA synthetase (TcYRS) SOP; assay type: functional; conditions: 30 µM
[11] = target: Chromo domain-containing protein 1 (Saccharomyces cerevisiae (strain ATCC 204508 / S288c) (Baker's yeast)) (UniProt P32657); assay: ScCHD-1 Enzyme Inhibition Assay; assay type: functional; conditions: 30 µM; also: in the data most compounds retested in dose-response had high values
Chromo domain-containing protein 1 (Saccharomyces cerevisiae (strain ATCC 204508 / S288c) (Baker's yeast)), sequence (P32657 whole entry, the tested form may be a part): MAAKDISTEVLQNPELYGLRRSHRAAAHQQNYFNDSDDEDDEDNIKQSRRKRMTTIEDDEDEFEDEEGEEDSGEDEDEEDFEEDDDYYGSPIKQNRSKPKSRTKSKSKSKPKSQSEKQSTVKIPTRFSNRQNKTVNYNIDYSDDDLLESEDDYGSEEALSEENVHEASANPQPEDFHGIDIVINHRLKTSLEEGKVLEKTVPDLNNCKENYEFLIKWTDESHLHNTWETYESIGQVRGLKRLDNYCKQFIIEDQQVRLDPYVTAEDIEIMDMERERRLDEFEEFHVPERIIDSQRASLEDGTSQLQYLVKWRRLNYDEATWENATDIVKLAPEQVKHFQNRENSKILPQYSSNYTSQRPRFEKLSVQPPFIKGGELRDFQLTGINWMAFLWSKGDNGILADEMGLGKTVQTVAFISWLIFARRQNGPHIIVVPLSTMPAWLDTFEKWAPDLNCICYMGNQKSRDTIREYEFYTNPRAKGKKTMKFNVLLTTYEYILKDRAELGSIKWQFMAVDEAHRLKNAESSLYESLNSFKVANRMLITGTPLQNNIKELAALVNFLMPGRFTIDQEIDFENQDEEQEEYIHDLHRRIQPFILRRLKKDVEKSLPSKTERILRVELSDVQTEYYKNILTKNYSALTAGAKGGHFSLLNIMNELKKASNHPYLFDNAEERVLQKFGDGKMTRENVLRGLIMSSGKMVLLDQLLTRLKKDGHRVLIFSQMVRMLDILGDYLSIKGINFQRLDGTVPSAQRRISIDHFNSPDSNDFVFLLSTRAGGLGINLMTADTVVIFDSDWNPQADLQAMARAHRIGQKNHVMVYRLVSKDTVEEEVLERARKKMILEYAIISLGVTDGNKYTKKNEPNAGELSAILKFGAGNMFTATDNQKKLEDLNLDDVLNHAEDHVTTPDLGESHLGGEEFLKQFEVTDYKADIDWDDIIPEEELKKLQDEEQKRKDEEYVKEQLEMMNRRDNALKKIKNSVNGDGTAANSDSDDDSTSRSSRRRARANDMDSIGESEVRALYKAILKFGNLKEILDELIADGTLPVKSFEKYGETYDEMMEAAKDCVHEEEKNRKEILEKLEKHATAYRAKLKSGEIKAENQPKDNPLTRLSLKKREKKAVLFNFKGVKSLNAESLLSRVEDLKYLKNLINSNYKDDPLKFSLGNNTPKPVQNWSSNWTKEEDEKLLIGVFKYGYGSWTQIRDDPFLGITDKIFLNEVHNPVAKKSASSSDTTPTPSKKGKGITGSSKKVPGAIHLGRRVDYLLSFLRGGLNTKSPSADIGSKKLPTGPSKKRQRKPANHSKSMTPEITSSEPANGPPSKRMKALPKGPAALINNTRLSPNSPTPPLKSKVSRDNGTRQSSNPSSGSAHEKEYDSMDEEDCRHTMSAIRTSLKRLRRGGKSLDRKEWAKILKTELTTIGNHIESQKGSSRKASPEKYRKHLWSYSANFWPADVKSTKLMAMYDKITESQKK

Protein translocase subunit SecA (Escherichia coli (strain K12)), sequence (P10408 whole entry): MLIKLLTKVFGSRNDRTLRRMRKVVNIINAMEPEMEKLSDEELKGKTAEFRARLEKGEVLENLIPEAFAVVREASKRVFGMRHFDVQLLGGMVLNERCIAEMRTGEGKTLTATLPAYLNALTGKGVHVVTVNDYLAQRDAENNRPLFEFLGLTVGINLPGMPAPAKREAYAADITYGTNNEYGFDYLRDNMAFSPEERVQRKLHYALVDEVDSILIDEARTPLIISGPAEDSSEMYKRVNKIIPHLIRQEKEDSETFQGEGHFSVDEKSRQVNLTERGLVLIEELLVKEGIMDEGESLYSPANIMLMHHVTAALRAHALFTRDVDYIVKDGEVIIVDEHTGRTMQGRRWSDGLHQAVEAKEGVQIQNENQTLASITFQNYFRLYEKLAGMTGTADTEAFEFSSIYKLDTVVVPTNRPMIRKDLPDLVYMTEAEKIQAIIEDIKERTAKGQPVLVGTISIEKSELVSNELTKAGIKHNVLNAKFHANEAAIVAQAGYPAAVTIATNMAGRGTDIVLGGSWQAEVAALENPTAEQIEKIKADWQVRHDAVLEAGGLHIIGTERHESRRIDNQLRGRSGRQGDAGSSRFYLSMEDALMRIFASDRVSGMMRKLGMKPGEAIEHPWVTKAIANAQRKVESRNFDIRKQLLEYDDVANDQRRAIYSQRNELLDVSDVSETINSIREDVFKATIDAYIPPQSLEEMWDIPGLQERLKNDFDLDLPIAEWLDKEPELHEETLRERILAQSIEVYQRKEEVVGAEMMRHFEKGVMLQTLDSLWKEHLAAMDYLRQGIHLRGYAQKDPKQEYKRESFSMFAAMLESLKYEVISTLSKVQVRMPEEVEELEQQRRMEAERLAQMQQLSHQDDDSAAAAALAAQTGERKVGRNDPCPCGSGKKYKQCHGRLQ
Sialic acid-binding Ig-like lectin 9 (Homo sapiens), sequence (Q9Y336 whole entry): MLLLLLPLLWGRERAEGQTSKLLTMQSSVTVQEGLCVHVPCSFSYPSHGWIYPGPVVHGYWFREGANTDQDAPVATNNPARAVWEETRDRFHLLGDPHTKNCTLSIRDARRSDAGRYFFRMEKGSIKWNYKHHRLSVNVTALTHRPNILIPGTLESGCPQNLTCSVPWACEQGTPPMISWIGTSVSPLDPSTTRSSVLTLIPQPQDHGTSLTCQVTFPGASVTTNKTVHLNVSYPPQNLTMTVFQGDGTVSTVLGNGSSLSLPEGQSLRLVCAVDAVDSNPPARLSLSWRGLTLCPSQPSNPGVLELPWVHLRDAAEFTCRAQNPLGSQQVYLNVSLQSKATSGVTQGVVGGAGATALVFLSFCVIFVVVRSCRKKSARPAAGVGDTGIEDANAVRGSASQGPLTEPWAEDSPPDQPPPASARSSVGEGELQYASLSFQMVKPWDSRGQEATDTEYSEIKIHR

Row | Compound | Percent Effect [1] [%] | Percent Effect [2] [%] | Percent Effect [3] [%] | Percent Effect [4] [%] | Percent Effect [5] [%] | Percent Effect [6] [%] | Percent Effect [7] [%] | Percent Effect [8] [%] | Percent Effect [9] [%] | Percent Effect [10] [%] | Percent Effect [11] [%]
1 | Cc1noc(C(C)N2CCN(CCCN3CCCC3=O)CC2)n1 (configuration not stated) | -1.22 | 21.6 | 32.3 | 1.61 | 1.23 | -8.02 | 19.5 | 9.12 | 7.39 | 23.5 | -15.8
2 | O=C(NCc1ccccc1CN1CCC(O)CC1)Nc1ccncc1 | 5.78 | 10.8 | -5.37 | 6.21 | -5.21 | 0 | 16.2 | 28 | 6.88 | 14.6 | -3.29
3 | CC(=O)N1CCCN(c2nccc(-c3cn(C)nc3C)n2)CC1 | -5.23 | 5.33 | -0.173 | 25.5 | 0.682 | 0 | 9.24 | -1.59 | 0.546 | 8.64 | -7.43
4 | CC(C)c1nc(CN2CCCCC2)cs1 | -4.24 | -5.2 | 15.4 | 0.118 | -0.686 | -0.632 | -1.54 | 47.1 | -2.86 | -2.35 | 0.144
5 | CC(C)c1n[nH]c(C2CN(C(=O)c3cccc4cn[nH]c34)CCO2)n1 (configuration not stated) | -1.73 | 7.89 | 4.13 | 11.6 | 2.33 | 1.8 | 4.32 | 4.21 | 2.46 | 6.17 | -0.736
6 | c1cnn(CC2CN(CC3CCCC3)CCO2)c1 (configuration not stated) | -5.26 | 3.8 | -0.822 | 1.53 | 0.308 | 0.645 | 10.6 | -2.54 | 5.21 | -15.2 | -17.2
7 | CC(NC1CCN(CCS(C)(=O)=O)CC1)c1ccc(Cl)cc1 (configuration not stated) | -1.94 | 0 | -3.49 | 0.142 | -5.02 | -0.476 | 3.62 | 21.6 | 0.529 | 7.32 | -2.22
8 | Cc1ccc(N2CC[C@H](OCC3CC3)[C@@H]2Cc2cnn(C)c2)nn1 | -4.88 | 5.41 | -7.52 | -0.711 | -0.195 | 0.833 | 15.1 | 8.56 | 7.92 | 8.54 | 0.632
9 | CC(C(=O)Nc1ccc(N2CCCC2)nc1)n1cncn1 (configuration not stated) | -5.02 | 10.8 | -32.5 | 18.1 | 4.62 | -9.62 | 14.2 | 19.2 | 7.39 | 18.5 | -10.4
10 | O=C(NCc1ccccn1)NC1CCOc2ccccc21 (configuration not stated) | -4.23 | 24.3 | -0.78 | 9.97 | 9.19 | 1.29 | 9.52 | 12 | 9.9 | 28.1 | -5.33
11 | CC(NC(=O)CSCC(=O)Nc1ccccc1)c1ccccc1 (configuration not stated) | -1.97 | 2.63 | -2 | -3.2 | -0.654 | 1.08 | -0.761 | -13.7 | 3.45 | 3.7 | 8.03
12 | Cc1ccc(C2CSCCN2C(=O)c2ccsc2)o1 (configuration not stated) | -7.12 | 8.11 | 5.16 | 3.24 | -1.66 | 4.22 | 8.15 | -0.446 | 1.07 | 6.17 | -3.21
13 | COc1cccc(C2CCCN2Cc2nc3c(cnn3C)c(=O)[nH]2)c1 (configuration not stated) | -0.893 | 22.8 | 2.53 | -5.13 | 0.661 | 3.8 | 14.2 | 17.2 | 6.4 | 24.1 | -5.39
14 | CNC(=O)[C@@]12CCCN(c3ncccn3)[C@@H]1CN(C(=O)NC(C)C)C2 | -0.175 | 20.8 | 3.44 | -13.2 | -0.296 | 1.94 | 16.5 | 12.8 | -6.35 | 14.1 | -12.4
15 | Cc1ccc(C(=O)N2CCC3(CC2)NC(=O)CC3c2ccccc2)cn1 (configuration not stated) | -2.54 | 2.67 | 3.38 | 7.94 | 0.965 | -48.6 | 7.35 | -9.77 | 2.08 | 5 | -2.72
16 | CC(C)(C)n1ncc2c1CCCC2NCc1cccc2c1OCO2 (configuration not stated) | -2.65 | -1.27 | 2.85 | 2.62 | -4.41 | 6.24 | 10.1 | 12.2 | 1.04 | -5.06 | -10.4
17 | CC(=O)N1CCCN(C(=O)NCc2cc[nH]n2)CC1 | -8.38 | 13.2 | -10.6 | 1.18 | 11.1 | 1.08 | 14.6 | 1 | 11.3 | 23.5 | -8.49
18 | CCCC(=O)Nc1sc(C(=O)OCC)c(C)c1C#N | 0.0516 | 7.79 | 24.2 | -8.77 | -5.42 | 8.39 | 10.4 | -0.547 | 1.06 | 16.7 | -3.68
19 | CCOCC(=O)N1C[C@@H](NC(C)=O)[C@H](c2ccc(OC)cc2)C1 | -0.132 | 5.33 | -8.83 | 9.11 | 2.63 | 18.8 | 15.2 | 14.1 | 7.1 | 18.5 | -1.7
20 | c1ccc(OCC2CC3(CCN(c4ncccn4)CC3)CO2)nc1 (configuration not stated) | -0.807 | 1.33 | 3.04 | -2.52 | -1.57 | -5.46 | 10.9 | 14 | 0 | -2.56 | -5.94
21 | Cc1noc2nc(C3CCN(CC4=CCCOC4)CC3)cc(C(F)F)c12 | -1.97 | 6.76 | 13.4 | 0.663 | -3.56 | -3.02 | 3.28 | 2.72 | 7.53 | 11.7 | -11.7
22 | CC1CCN(S(=O)(=O)NCc2ccccc2Cn2cncn2)CC1 | -3.83 | 13.9 | 6.66 | 0.681 | -1.54 | 3.23 | 13.4 | 10.6 | 3.12 | 20.2 | -23.4
